PubChem BioAssay AID1159580 (chemical genetic matrix, 2015)
Where “and” joins values, the source holds several entries; their conditions need not be identical. Equal entries are not always repeated. Among all 5,500 compounds or so, about 2,000 (36%) were called active. Roughly 18% stayed inconclusive and do not appear here. Cut-off read from the data, not from the text of the source: active = normalized growth mostly below about 0.91 (no sharp cut-off); inconclusive = no clear call, values can overlap the other calls; inactive = mostly above about 0.92. The list shows a part of the results.

Assay: chemical genetic growth profiling, strain panel (AID 1159580);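 note: tested at 20 µM; growth read once vehicle control cultures reached saturation at 30 °C; 1 = growth at the plate median or of vehicle wells; lower values mean less growth of the strain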
Settings: growth OD
[1] = S. cerevisiae deletion strains, locus YBR229C, strain ROT2, hits give low values
[2] = S. cerevisiae deletion strains, locus YDL101C, strain DUN1, hits give low values
[3] = S. cerevisiae deletion strains, locus YDL134C, strain PPH21, hits give low values
[4] = S. cerevisiae deletion strains, locus YDR150W, strain NUM1, hits give low values
[5] = S. cerevisiae deletion strains, locus YEL061C, strain CIN8, hits give low values
[6] = S. cerevisiae deletion strains, locus YGR078C, strain PAC10, hits give low values
[7] = S. cerevisiae deletion strains, locus YHR030C, strain SLT2, hits give low values
[8] = S. cerevisiae deletion strains, locus YJR043C, strain POL32, hits give low values
[9] = S. cerevisiae deletion strains, locus YJR075W, strain HOC1, hits give low values
[10] = S. cerevisiae deletion strains, locus YLR039C, strain RIC1, hits give low values
[11] = S. cerevisiae deletion strains, locus YLR262C, strain YPT6, hits give low values
[12] = S. cerevisiae deletion strains, locus YMR263W, strain SAP30, hits give low values
[13] = S. cerevisiae deletion strains, locus YNL128W, strain TEP1, hits give low values
[14] = S. cerevisiae deletion strains, locus YNL322C, strain KRE1, hits give low values
[15] = S. cerevisiae deletion strains, locus YPL055C, strain LGE1, hits give low values
[16] = S. cerevisiae deletion strains, locus YPL241C, strain CIN2, hits give low values
[17] = S. cerevisiae strains, strain wild type, hits give low values

Measured: normalized growth

NCCNC(=O)c1ccc(Cl)cc1
inactive: S. cerevisiae deletion strains, locus YAL040C, strain CLN3, hits give low values 1.07 | S. cerevisiae deletion strains, locus YBR021W, strain FUR4, hits give low values 0.997 | [1] 0.994 | S. cerevisiae deletion strains, locus YCL029C, strain bik1, hits give low values 0.986 | S. cerevisiae deletion strains, locus YCL061C, strain MRC1 (second series), hits give low values 0.997 | S. cerevisiae deletion strains, locus YDL035C, strain GPR1, hits give low values 0.997 | S. cerevisiae deletion strains, locus YDL074C, strain BRE1, hits give low values 1.05 | [2] 0.994 | [3] 0.98 | S. cerevisiae deletion strains, locus YDL185W, strain tfp1, hits give low values 0.984 | S. cerevisiae deletion strains, locus YDL192W, strain arf1, hits give low values 0.973 | S. cerevisiae deletion strains, locus YDR101C, strain arx1, hits give low values 1.03 | [4] 0.998 and 0.995 | S. cerevisiae deletion strains, locus YDR162C, strain NBP2, hits give low values 0.984 | S. cerevisiae deletion strains, locus YDR318W, strain mcm21, hits give low values 0.987 | S. cerevisiae deletion strains, locus YDR363W, strain ESC2, hits give low values 1.01 | S. cerevisiae deletion strains, locus YDR388W, hits give low values 0.98 | S. cerevisiae deletion strains, locus YDR502C, strain sam2, hits give low values 1 | [5] 0.99 | S. cerevisiae deletion strains, locus YER002W, strain NOP16, hits give low values 1.02 | S. cerevisiae deletion strains, locus YER110C, hits give low values 0.959 | S. cerevisiae deletion strains, locus YER155C, strain BEM2, hits give low values 0.999 | S. cerevisiae deletion strains, locus YER167W, strain BCK2, hits give low values 0.99 | S. cerevisiae deletion strains, locus YGL078C, strain dbp3, hits give low values 0.961 | S. cerevisiae deletion strains, locus YGL086W, strain mad1, hits give low values 1.01 | S. cerevisiae deletion strains, locus YGL248W, strain PDE1, hits give low values 0.996 | [6] 1.03 and 0.988 | S. cerevisiae deletion strains, locus YGR135W, strain pre9, hits give low values 0.948 | S. cerevisiae deletion strains, locus YGR252W, strain gcn5, hits give low values 0.931 | [7] 0.987 | S. cerevisiae deletion strains, locus YHR079C, strain IRE1 (second series), hits give low values 0.991 | S. cerevisiae deletion strains, locus YHR094C, strain hxt1, hits give low values 0.986 | S. cerevisiae deletion strains, locus YHR129C, strain ARP1, hits give low values 0.998 | S. cerevisiae deletion strains, locus YHR200W, strain rpn10, hits give low values 0.983 | S. cerevisiae deletion strains, locus YIL066C, strain RNR3, hits give low values 0.998 | S. cerevisiae deletion strains, locus YIL073C, strain SPO22, hits give low values 0.94 | S. cerevisiae deletion strains, locus YIL125W, strain kgd1, hits give low values 0.988 | S. cerevisiae deletion strains, locus YIR030C, strain dcg1, hits give low values 0.982 | S. cerevisiae deletion strains, locus YJL095W, strain BCK1, hits give low values 1.02 | S. cerevisiae deletion strains, locus YJL134W, strain LCB3, hits give low values 0.991 | S. cerevisiae deletion strains, locus YJL168C, strain set2, hits give low values 0.984 | S. cerevisiae deletion strains, locus YJL187C, strain SWE1 (second series), hits give low values 1 | [8] 1.02 | [9] 0.999 | S. cerevisiae deletion strains, locus YKL009W, strain mrt4, hits give low values 0.969 | S. cerevisiae deletion strains, locus YKL068W, hits give low values 0.989 | S. cerevisiae deletion strains, locus YKL085W, strain MDH1 (second series), hits give low values 1 | S. cerevisiae deletion strains, locus YKL085W, strain MDH1, hits give low values 1 | S. cerevisiae deletion strains, locus YKL190W, strain CNB1, hits give low values 0.998 | S. cerevisiae deletion strains, locus YKR001C, strain vps1, hits give low values 0.993 | [10] 1.04 | S. cerevisiae deletion strains, locus YLR058C, strain SHM2, hits give low values 0.988 | S. cerevisiae deletion strains, locus YLR102C, strain apc9, hits give low values 0.976 | [11] 0.996 | S. cerevisiae deletion strains, locus YLR268W, strain sec22, hits give low values 0.992 | S. cerevisiae deletion strains, locus YLR330W, strain CHS5, hits give low values 0.999 | S. cerevisiae deletion strains, locus YLR342W, strain FKS1 (second series), hits give low values 0.984 | S. cerevisiae deletion strains, locus YLR371W, strain rom2, hits give low values 0.991 | S. cerevisiae deletion strains, locus YLR418C, strain cdc73, hits give low values 0.975 | S. cerevisiae deletion strains, locus YML016C, strain PPZ1, hits give low values 0.991 | S. cerevisiae deletion strains, locus YML032C, strain rad52, hits give low values 0.984 | S. cerevisiae deletion strains, locus YML124C, strain tub3, hits give low values 0.99 | S. cerevisiae deletion strains, locus YMR078C, strain ctf18, hits give low values 0.967 | S. cerevisiae deletion strains, locus YMR223W, strain ubp8, hits give low values 0.958 | [12] 1.01 and 0.997 | S. cerevisiae deletion strains, locus YMR307W, strain GAS1, hits give low values 0.984 and 0.965 | S. cerevisiae deletion strains, locus YNL067W, strain RPL9B, hits give low values 1.01 | [13] 0.984 and 0.991 | S. cerevisiae deletion strains, locus YNL175C, strain NOP13, hits give low values 0.99 | S. cerevisiae deletion strains, locus YNL197C, strain WHI3, hits give low values 0.992 | S. cerevisiae deletion strains, locus YNL224C, strain SQS1, hits give low values 0.999 | S. cerevisiae deletion strains, locus YNL233W, strain BNI4, hits give low values 1.02 | S. cerevisiae deletion strains, locus YNL250W, strain rad50, hits give low values 0.942 | S. cerevisiae deletion strains, locus YNL271C, strain bni1, hits give low values 0.983 | S. cerevisiae deletion strains, locus YNL298W, strain CLA4, hits give low values 0.96 | S. cerevisiae deletion strains, locus YNL307C, strain MCK1, hits give low values 0.981 | [14] 1.01 | S. cerevisiae deletion strains, locus YNR052C, strain pop2, hits give low values 0.974 | S. cerevisiae deletion strains, locus YOL006C, strain TOP1, hits give low values 1.08 | S. cerevisiae deletion strains, locus YOL012C, strain htz1 1.91 | S. cerevisiae deletion strains, locus YOL147C, strain pex11, hits give low values 0.985 | S. cerevisiae deletion strains, locus YOR061W, strain CKA2, hits give low values 0.992 | S. cerevisiae deletion strains, locus YOR069W, strain VPS5, hits give low values 0.984 | S. cerevisiae deletion strains, locus YOR083W, strain WHI5 (second series), hits give low values 0.99 | S. cerevisiae deletion strains, locus YOR136W, strain idh2, hits give low values 0.993 | S. cerevisiae deletion strains, locus YOR144C, strain elg1, hits give low values 0.983 | S. cerevisiae deletion strains, locus YOR184W, strain ser1, hits give low values 0.968 | S. cerevisiae deletion strains, locus YOR316C, strain cot1, hits give low values 0.981 | [15] 1.01 | [16] 0.997 | S. cerevisiae deletion strains, locus YPR119W, strain clb2, hits give low values 0.977 | S. cerevisiae deletion strains, locus YPR141C, strain kar3, hits give low values 0.978 | S. cerevisiae deletion strains, locus YPR163C, strain tif3, hits give low values 0.987 | S. cerevisiae deletion strains, locus YPR167C, strain met16, hits give low values 0.973 | S. cerevisiae deletion strains, strain wtn01, hits give low values 0.968 | [17] 0.998

CCCCNC(=O)NCCSCc1ccco1
inactive: S. cerevisiae deletion strains, locus YAL013W, strain DEP1, hits give low values 1.01 | [1] 0.986 | [2] 0.982 | [3] 0.993 | [4] 1 | [5] 0.98 | [6] 0.994 | [7] 1.02 | S. cerevisiae deletion strains, locus YHR087W, strain rtc3, hits give low values 0.99 | [8] 1.01 | [9] 1.01 | [10] 1 | S. cerevisiae deletion strains, locus YLR058C, strain SHM2 (second series), hits give low values 0.991 | S. cerevisiae deletion strains, locus YLR085C, strain ARP6, hits give low values 0.943 | [11] 1.02 | S. cerevisiae deletion strains, locus YML094W, strain GIM5, hits give low values 0.988 | S. cerevisiae deletion strains, locus YMR219W, strain ESC1, hits give low values 0.989 | [12] 0.996 | [13] 0.987 | S. cerevisiae deletion strains, locus YNL153C, strain GIM3, hits give low values 1.01 | S. cerevisiae deletion strains, locus YNL298W, strain CLA4 (second series), hits give low values 0.984 | [14] 0.99 | S. cerevisiae deletion strains, locus YNR030W, strain Alg12, hits give low values 0.998 | [15] 1 | [16] 0.988 | S. cerevisiae deletion strains, locus YPR135W, strain CTF4, hits give low values 1.05 | [17] 0.98
